# High-throughput results deposited in PubChem by Johns Hopkins Ion Channel Center.
# Hits are enriched below; roughly 1.6% of the tested compounds scored in any of these assays.
# KCNQ2 enhance: potentiators of rat KCNQ2 potassium channel | O88943 | B-score at 10 µM | CHO-K1 KCNQ2, FluxOR thallium flux fluorescence; stronger effect = higher value | AID 2239 | 310,000 tested, 0.54% active;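 active means fluorescence ratio B-score at least 3 SD of library B-scores, with initial fluorescence B-score within 3 of them, cut at about 5.3 in these data; same plate scores as AID 2156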;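 further: B-score of peak minus minimum over baseline fluorescence ratio after K+ and Tl+ stimulus; positive B-score means potentiation of KCNQ2 with more thallium influx and brighter signal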
# Target sequence (O88943 whole entry, looked up): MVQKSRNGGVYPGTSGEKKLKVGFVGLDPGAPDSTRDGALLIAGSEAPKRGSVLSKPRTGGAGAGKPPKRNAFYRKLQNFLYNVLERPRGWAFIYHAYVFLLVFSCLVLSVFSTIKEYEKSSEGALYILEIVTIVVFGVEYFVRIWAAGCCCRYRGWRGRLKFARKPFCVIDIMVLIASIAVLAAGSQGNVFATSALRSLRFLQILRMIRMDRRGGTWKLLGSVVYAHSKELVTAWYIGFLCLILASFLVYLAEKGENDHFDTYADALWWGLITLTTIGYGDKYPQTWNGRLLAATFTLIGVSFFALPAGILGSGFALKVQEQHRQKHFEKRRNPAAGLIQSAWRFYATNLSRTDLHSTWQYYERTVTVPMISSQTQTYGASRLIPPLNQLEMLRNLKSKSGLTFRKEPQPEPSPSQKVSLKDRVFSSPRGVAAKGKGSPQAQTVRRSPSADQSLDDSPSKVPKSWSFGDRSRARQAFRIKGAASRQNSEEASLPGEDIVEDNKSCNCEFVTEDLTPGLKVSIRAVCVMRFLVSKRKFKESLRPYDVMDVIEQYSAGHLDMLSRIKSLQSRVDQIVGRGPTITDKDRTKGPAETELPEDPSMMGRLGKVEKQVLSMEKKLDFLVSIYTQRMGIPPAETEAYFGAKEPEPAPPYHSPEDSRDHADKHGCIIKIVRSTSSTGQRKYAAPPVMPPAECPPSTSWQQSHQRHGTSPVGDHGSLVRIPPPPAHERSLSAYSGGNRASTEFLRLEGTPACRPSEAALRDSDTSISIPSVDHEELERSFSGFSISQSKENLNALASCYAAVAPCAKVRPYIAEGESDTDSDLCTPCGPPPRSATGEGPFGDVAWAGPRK
# KCNQ2 inh: inhibitors of rat KCNQ2 potassium channel; CHO-K1 KCNQ2, FluxOR thallium flux, 20 min; stronger effect = lower value; O88943; 310,000 tested, 1.1% active; B-score at 10 µM; AID 2156;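 active means fluorescence ratio B-score at most minus 3 library SDs, with starting brightness B-score within 2 library SDs, cut at about -5.5 in these data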
# * = called active by the depositor; i = inactive; x = no result given.
SMILES,KCNQ2 enhance,KCNQ2 inh
Cc1cc(C)n(C(C[N+](=O)[O-])c2ccc(Cl)cc2)n1 (configuration not stated),-10,-10*
CSCCC(NC(=O)c1ccc(Cl)cc1Cl)C(=O)NCc1ccccn1 (configuration not stated),x,i
CC(C)N(C(=O)N1CCN(c2ccnc3cc(Cl)ccc23)CC1)C(C)C,1.2,i
Cn1c(=O)n(CC(=O)NCC2CCCO2)c(=O)c2c3c(sc21)CCCC3 (configuration not stated),0.43,i
CCOC(=O)c1cc(C(C)(C)C)oc1CNC(=O)c1c(C)oc2c1CCCC2,-6.1,-6.1*
CCOC(=O)c1ccc(N2C(=O)C(O)=C(C(C)=O)C2c2ccc([N+](=O)[O-])cc2)cc1 (configuration not stated),1.7,i
COc1ccc(C(=O)Nc2sc(C)c(-c3ccccc3)c2C#N)cc1OC,-6.4,-6.4*
COc1ccc(C(=O)NN/C(C)=C/C(=O)c2ccccc2)cc1,0.97,i
COCCNCC(=O)Nc1ccc(OC(F)(F)F)cc1,x,i
Cc1sc2nc(CN3CCN(c4ccc(O)cc4)CC3)[nH]c(=O)c2c1C,0.07,i
Cc1ccccc1Cn1c(C(=O)OC(C)C)cc2c1ccn2C,x,i
CCCCCC(=O)O[C@]1(C(C)=O)CC[C@H]2[C@@H]3CCC4=CC(=O)CC[C@]4(C)[C@H]3CC[C@@]21C,-7.2,-7.2*
Cc1cc2ncn(C(=O)c3ccc(F)cc3)c2cc1C,x,i
CCc1ccc(-c2cc(C)no2)cc1S(=O)(=O)N1CCCN(Cc2ccc(F)cc2)C1,0.02,i
CCOC(=O)N1CCN(C(=O)/C(=C/c2ccc(Br)cc2)NC(=O)c2ccc(OC)cc2)CC1,x,i
CC1CCN(c2c([N+](=O)[O-])nn(-c3ccc4c(c3)OCCO4)[n+]2[O-])CC1,-5.6,-5.6*
Cc1ccc(Cl)cc1N1CCN(C(=O)C(C)n2ncn3cccc3c2=O)CC1 (configuration not stated),-5.8,-5.8*
O=C(CCCN1C(=O)C2CC=CCC2C1=O)Nc1ccccc1F (configuration not stated),1,i
CCN1CCSc2ccc(C(=O)NCc3ccccc3C)cc21,x,i
CCCN1CCN(CCCNC(=O)Cn2nc(C)n3c(cc4cc(OC)ccc43)c2=O)CC1,0.9,i
CCCCCNC(=O)c1ccc2c(=O)[nH]c3c(C(=O)NCC4CCCO4)sc(=S)n3c2c1 (configuration not stated),-5.7,-5.7*
O=C(COc1ccccc1[N+](=O)[O-])N(Cc1ccco1)C1CCS(=O)(=O)C1 (configuration not stated),1.1,i
Cc1ccccc1-n1c(-c2ccc(Cl)cc2)cnc1SCC(=O)NC1CCS(=O)(=O)C1 (configuration not stated),2.6,i
O=C(CSc1nnc(SCc2ccc(Cl)cc2)s1)N/N=C/c1ccc(Cl)cc1Cl,x,i
Cc1cc(SCC(=O)c2cccs2)n2nc(C)c(-c3ccccc3)c2n1,6*,i
SMILES,KCNQ2 enhance,KCNQ2 inh
C=C1CCN([C@@H](Cc2ccccc2)C(=O)NCCCc2ccccc2)S(=O)(=O)c2ccccc21,x,i
CN(C(=O)c1ccc2c(=O)n3c(nc2c1)CCCCC3)c1cccc(Cl)c1,x,i
Nc1c(C(=O)c2ccc(Br)cc2)oc2ccccc12,1.5,i
O=C(Cn1c(=O)n(Cc2ccco2)c(=O)c2c3c(sc21)CCCCC3)c1ccccc1,-5.7,-5.7*
COc1ccc2c(c1)cc1c(=O)n(CC(=O)NCCCN3CCOCC3)nc(C)n12,0.53,i
COc1ccc(C(=O)Nc2ccccc2N2CCN(C(=O)c3ccccc3)CC2)cc1Br,-7.2,-7.2*
O=C1N(c2ccccc2)c2ccccc2C1(Cc1ccncc1)Cc1ccncc1,-5.6,-5.6*
CCCCNC(=S)NNC(=O)c1ccco1,1.2,i
Cc1ccc(-c2cc(C(F)F)n3ncc(C(=O)N4CCN(c5cccc(C)c5C)CC4)c3n2)cc1,-6.4,-6.4*
CCc1noc(C)c1C(=O)Nc1cccc2ncccc12,x,i
CN(c1ccccc1)S(=O)(=O)c1cccc(C(=O)OCC(=O)NCc2ccco2)c1,1.3,i
Oc1c(Br)cc(/C=N/Nc2ccc(Cl)nn2)cc1Br,2.6,i
Cc1ccc(S(=O)(=O)c2ccc([N+](=O)[O-])cn2)cc1,-6,-6*
Cc1ccc(S(=O)(=O)N2CCCC2C(=O)NCc2ccccc2Cl)cc1 (configuration not stated),-6.6,-6.6*
COc1cc(CN(C)C(C)C(=O)Nc2ccc([N+](=O)[O-])cc2Cl)ccc1OC(F)F (configuration not stated),x,i
COC(=O)C1C(O)=C(C=NCc2ccccc2)C(=O)CC1(C)C (configuration not stated),x,i
CC(C)(C)c1nc2ccccc2c2nnc(SCC(=O)NCc3ccco3)n12,-6.5,-6.5*
Cc1ccc(S(=O)(=O)N2CCN(Cc3ccccc3C(F)(F)F)CC2)cc1,-6,-6*
CC(=O)Nc1ccc(NC(=O)C2CC(=O)N(c3ccccc3Cl)C2)cc1 (configuration not stated),21*,i
O=C(OCc1nnc(-c2ccccc2)o1)c1cn(-c2ccccc2)nc1-c1ccccc1,-6.2,-6.2*
COc1ccc(-c2cc(C3CCNCC3)[nH]n2)cc1,x,i
CCOc1cc(CNc2ccc(O)cc2)cc(Br)c1OCc1ccccc1F,x,i
O=C(N/C(=C\c1ccc(Br)cc1)C(=O)N1CCOCC1)c1ccc([N+](=O)[O-])cc1,-5.9,-5.9*
COC(=O)/C(=C/c1ccco1)NC(=O)c1ccco1,0.44,i
COC(=O)Oc1ccc(/C=N/NC(=O)CN(c2ccccc2Cl)S(C)(=O)=O)cc1OC,0.77,i
SMILES,KCNQ2 enhance,KCNQ2 inh
Cc1ccc(-n2nc3c(c2NC(=O)c2ccc4c(c2)OCO4)CS(=O)C3)c(C)c1 (configuration not stated),0.01,i
O=C(O)c1ccccc1/C=N/Nc1nc(N2CCCCC2)nc(N2CCCCC2)n1,x,i
c1ccc(Cn2c(CNc3nc4ccccc4n3CCN3CCCCC3)nc3ccccc32)cc1,-7.3,-7.3*
Cc1ccc(C(CCN)c2ccco2)cc1 (configuration not stated),x,i
CC(=O)N1CCN(C(=O)c2ccc(OC3CCN(CCc4ccccc4)CC3)cc2)CC1,0.04,i
Cc1noc(C)c1C(=O)Nc1cccc2ncccc12,x,i
O=C(CN1CCCC1)N1c2ccccc2Sc2ccccc21,1.9,i
O=C(NCc1cccc(C(F)(F)F)c1)C1CCCN(c2cnccn2)C1 (configuration not stated),1.3,i
O=C(CSC1=N/C(=C/c2ccco2)C(=O)N1c1ccc(OC(F)F)cc1)NC1CCS(=O)(=O)C1 (configuration not stated),0.6,i
CC1(C)Cc2ccccc2-c2nc(-c3ccccc3)oc(=O)c21,-7.9,-7.9*
CCOC(=O)C1(CC2CC2)CCN(C(=O)c2cc(C3CC3)nc3ccccc23)CC1,x,i
O=C(O)c1ccccc1C(=O)c1ccc2c(c1)CCC2,0.91,i
C=CCN(C(=O)c1ccc2snnc2c1)c1ccccc1,x,i
Cc1ccc2c(c1)N(C(=O)CCC(=O)Nc1ccccc1Br)CC(C)O2 (configuration not stated),x,i
O=[N+]([O-])c1c(Nc2ccccn2)cc(Cl)c2nonc12,-11,-11*
C=CCNC(=S)N1CCC(C(=O)c2ccc(Cl)cc2)CC1,1.4,i
CNC(=O)/C(=C\c1cccc(Oc2ccccc2)c1)NC(=O)c1ccccc1,x,i
COc1ccc(NC(=O)c2ccc3nc(-c4ccccc4)c(-c4ccccc4)nc3c2)c(OC)c1,x,i
COCCn1c(SCC(=O)Nc2cccc(C)n2)nnc1-c1ccco1,x,i
